# Reference: PubChem BioAssay AID1159580 (chemical genetic matrix, 2015)
# In all, about 5,500 compounds went through this assay and about 2,000 (36%) were called active. Not shown: some 18% with an inconclusive outcome. This is one part of the list. Values without a mark were called inactive. Rule as the data show it: active = normalized growth mostly below about 0.91 (no sharp cut-off); inconclusive = no clear call, values can overlap the other calls; inactive = mostly above about 0.92.
# Assay: chemical genetic growth profiling, strain panel (AID 1159580);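 also: tested at 20 µM; growth read once vehicle control cultures reached saturation at 30 °C; 1 = growth at the plate median or of vehicle wells; lower values mean less growth of the strain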
# Settings: growth OD
# [1] = S. cerevisiae deletion strains, locus YDL101C, strain DUN1, hits give low values
# [2] = S. cerevisiae deletion strains, locus YHR030C, strain SLT2, hits give low values
structure (smiles),measurement,setting,value
Cc1c(Cl)cccc1NC(=S)N1CCCN(c2nc3ccc(Cl)cc3s2)CC1,normalized growth,"S. cerevisiae deletion strains, locus YAR019C, strain CDC15, hits give low values",0.977
same,normalized growth,"S. cerevisiae deletion strains, locus YBL105C, strain PKC1, hits give low values",0.977
same,normalized growth,"S. cerevisiae deletion strains, locus YBR135W, strain CKS1, hits give low values",0.983
same,normalized growth,"S. cerevisiae deletion strains, locus YBR136W, strain MEC1, hits give low values",0.979
same,normalized growth,"S. cerevisiae deletion strains, locus YBR160W, strain CDC28, hits give low values",0.978
same,normalized growth,"S. cerevisiae deletion strains, locus YDL017W, strain CDC7, hits give low values",0.972
same,normalized growth,"S. cerevisiae deletion strains, locus YDL028C, strain MPS1, hits give low values",0.978
same,normalized growth,[1],0.965
same,normalized growth,"S. cerevisiae deletion strains, locus YDL108W, strain KIN28, hits give low values",0.983
same,normalized growth,"S. cerevisiae deletion strains, locus YDL132W, strain cdc53, hits give low values",0.99
same,normalized growth,"S. cerevisiae deletion strains, locus YDL214C, strain PRR2, hits give low values",0.97
same,normalized growth,"S. cerevisiae deletion strains, locus YDR052C, strain DBF4, hits give low values",0.986
same,normalized growth,"S. cerevisiae deletion strains, locus YDR054C, strain cdc34, hits give low values",0.975
same,normalized growth,"S. cerevisiae deletion strains, locus YDR226W, strain ADK1, hits give low values",0.984
same,normalized growth,"S. cerevisiae deletion strains, locus YDR477W, strain SNF1, hits give low values",0.933
same,normalized growth,"S. cerevisiae deletion strains, locus YER123W, strain YCK3, hits give low values",0.936
same,normalized growth,"S. cerevisiae deletion strains, locus YER133W, strain GLC7, hits give low values",0.941
same,normalized growth,"S. cerevisiae deletion strains, locus YFL009W, strain cdc4, hits give low values",0.98
same,normalized growth,"S. cerevisiae deletion strains, locus YFL029C, strain CAK1, hits give low values",0.968
same,normalized growth,"S. cerevisiae deletion strains, locus YFR003C, strain YPI1, hits give low values",0.985
same,normalized growth,"S. cerevisiae deletion strains, locus YFR019W, strain FAB1, hits give low values",1.01
same,normalized growth,"S. cerevisiae deletion strains, locus YFR028C, strain CDC14, hits give low values",0.98
same,normalized growth,"S. cerevisiae deletion strains, locus YGR040W, strain KSS1, hits give low values",0.937
same,normalized growth,"S. cerevisiae deletion strains, locus YGR052W, strain FMP48, hits give low values",0.975
same,normalized growth,"S. cerevisiae deletion strains, locus YGR092W, strain DBF2, hits give low values",0.722
same,normalized growth,[2],0.625 (active)
same,normalized growth,"S. cerevisiae deletion strains, locus YHR079C, strain IRE1, hits give low values",0.7
same,normalized growth,"S. cerevisiae deletion strains, locus YHR082C, strain KSP1, hits give low values",1.06
same,normalized growth,"S. cerevisiae deletion strains, locus YHR205W, strain SCH9, hits give low values",0.97
same,normalized growth,"S. cerevisiae deletion strains, locus YIL147C, strain SLN1, hits give low values",0.981
same,normalized growth,"S. cerevisiae deletion strains, locus YJL095W, strain BCK1, hits give low values",0.863
same,normalized growth,"S. cerevisiae deletion strains, locus YJL128C, strain PBS2, hits give low values",0.957
same,normalized growth,"S. cerevisiae deletion strains, locus YJL157C, strain FAR1, hits give low values",0.897
same,normalized growth,"S. cerevisiae deletion strains, locus YJR016C, strain ILV3, hits give low values",0.978
same,normalized growth,"S. cerevisiae deletion strains, locus YJR066W, strain TOR1 (second series), hits give low values",0.84
same,normalized growth,"S. cerevisiae deletion strains, locus YJR066W, strain TOR1, hits give low values",0.947
same,normalized growth,"S. cerevisiae deletion strains, locus YKL048C, strain ELM1, hits give low values",0.97
same,normalized growth,"S. cerevisiae deletion strains, locus YKL067W, strain YNK1, hits give low values",0.947
same,normalized growth,"S. cerevisiae deletion strains, locus YKL101W, strain HSL1, hits give low values",0.963
same,normalized growth,"S. cerevisiae deletion strains, locus YKL193C, strain SDS22, hits give low values",0.978
same,normalized growth,"S. cerevisiae deletion strains, locus YKL203C, strain TOR2, hits give low values",0.974
same,normalized growth,"S. cerevisiae deletion strains, locus YLR113W, strain HOG1, hits give low values",0.794 (active)
same,normalized growth,"S. cerevisiae deletion strains, locus YLR133W, strain CKI1, hits give low values",0.941
same,normalized growth,"S. cerevisiae deletion strains, locus YLR403W, strain SFP1, hits give low values",0.898
same,normalized growth,"S. cerevisiae deletion strains, locus YML070W, strain DAK1, hits give low values",0.972
same,normalized growth,"S. cerevisiae deletion strains, locus YMR001C, strain CDC5, hits give low values",0.982
same,normalized growth,"S. cerevisiae deletion strains, locus YMR205C, strain PFK2 (second series), hits give low values",0.971
same,normalized growth,"S. cerevisiae deletion strains, locus YMR277W, strain FCP1, hits give low values",0.976
same,normalized growth,"S. cerevisiae deletion strains, locus YNL006W, strain LST8, hits give low values",0.963
same,normalized growth,"S. cerevisiae deletion strains, locus YNL020C, strain ARK1, hits give low values",0.909
same,normalized growth,"S. cerevisiae deletion strains, locus YNL161W, strain CBK1, hits give low values",0.986
same,normalized growth,"S. cerevisiae deletion strains, locus YNL183C, strain NPR1, hits give low values",0.989
same,normalized growth,"S. cerevisiae deletion strains, locus YNL207W, strain RIO2, hits give low values",0.976
same,normalized growth,"S. cerevisiae deletion strains, locus YNL222W, strain SSU72, hits give low values",0.98
same,normalized growth,"S. cerevisiae deletion strains, locus YNL307C, strain MCK1 (second series), hits give low values",0.951
same,normalized growth,"S. cerevisiae deletion strains, locus YOL078W, strain AVO1, hits give low values",0.992
same,normalized growth,"S. cerevisiae deletion strains, locus YOL136C, strain PFK27, hits give low values",0.942
same,normalized growth,"S. cerevisiae deletion strains, locus YOR061W, strain CKA2, hits give low values",0.87
same,normalized growth,"S. cerevisiae deletion strains, locus YOR119C, strain RIO1, hits give low values",0.974
same,normalized growth,"S. cerevisiae deletion strains, locus YOR231W, strain MKK1, hits give low values",0.876
same,normalized growth,"S. cerevisiae deletion strains, locus YOR329C, strain SCD5, hits give low values",0.974
same,normalized growth,"S. cerevisiae deletion strains, locus YPL031C, strain PHO85, hits give low values",0.937
same,normalized growth,"S. cerevisiae deletion strains, locus YPL153C, strain RAD53, hits give low values",0.908
same,normalized growth,"S. cerevisiae deletion strains, locus YPL204W, strain HRR25, hits give low values",0.876
same,normalized growth,"S. cerevisiae deletion strains, locus YPL209C, strain IPL1, hits give low values",0.978
same,normalized growth,"S. cerevisiae deletion strains, locus YPL256C, strain CLN2, hits give low values",0.772 (active)
same,normalized growth,"S. cerevisiae deletion strains, locus YPR025C, strain CCL1, hits give low values",0.975
same,normalized growth,"S. cerevisiae deletion strains, locus YPR106W, strain ISR1, hits give low values",0.981
same,normalized growth,"S. cerevisiae deletion strains, locus YPR111W, strain DBF20, hits give low values",0.992
same,normalized growth,"S. cerevisiae deletion strains, strain NNK1, hits give low values",0.984
same,normalized growth,"S. cerevisiae deletion strains, strain TSCII, hits give low values",0.976
CC(C)(C)NC(=O)N1CCN(c2nc3ccc(Cl)cc3s2)CC1,normalized growth,"S. cerevisiae deletion strains, locus YAL013W, strain DEP1, hits give low values",0.952
same,normalized growth,"S. cerevisiae deletion strains, locus YBR229C, strain ROT2, hits give low values",0.979
same,normalized growth,[1],1
same,normalized growth,"S. cerevisiae deletion strains, locus YDR150W, strain NUM1, hits give low values",0.966
same,normalized growth,"S. cerevisiae deletion strains, locus YEL061C, strain CIN8, hits give low values",0.943
same,normalized growth,"S. cerevisiae deletion strains, locus YGR078C, strain PAC10, hits give low values",0.962
same,normalized growth,[2],0.339 (active)
same,normalized growth,"S. cerevisiae deletion strains, locus YHR087W, strain rtc3, hits give low values",0.967
same,normalized growth,"S. cerevisiae deletion strains, locus YJR043C, strain POL32, hits give low values",0.976
same,normalized growth,"S. cerevisiae deletion strains, locus YJR075W, strain HOC1, hits give low values",0.981
same,normalized growth,"S. cerevisiae deletion strains, locus YKL190W, strain CNB1, hits give low values",0.993
same,normalized growth,"S. cerevisiae deletion strains, locus YLR039C, strain RIC1, hits give low values",0.82
same,normalized growth,"S. cerevisiae deletion strains, locus YLR058C, strain SHM2 (second series), hits give low values",1.02
same,normalized growth,"S. cerevisiae deletion strains, locus YLR085C, strain ARP6, hits give low values",0.552 (active)
same,normalized growth,"S. cerevisiae deletion strains, locus YLR262C, strain YPT6, hits give low values",0.913
same,normalized growth,"S. cerevisiae deletion strains, locus YML094W, strain GIM5, hits give low values",0.908
same,normalized growth,"S. cerevisiae deletion strains, locus YMR219W, strain ESC1, hits give low values",1
same,normalized growth,"S. cerevisiae deletion strains, locus YMR263W, strain SAP30, hits give low values",0.992
same,normalized growth,"S. cerevisiae deletion strains, locus YNL153C, strain GIM3, hits give low values",0.943
same,normalized growth,"S. cerevisiae deletion strains, locus YNL298W, strain CLA4 (second series), hits give low values",0.831 (active)
same,normalized growth,"S. cerevisiae deletion strains, locus YNL322C, strain KRE1, hits give low values",1.03
same,normalized growth,"S. cerevisiae deletion strains, locus YNR030W, strain Alg12, hits give low values",0.902
same,normalized growth,"S. cerevisiae deletion strains, locus YOL006C, strain TOP1, hits give low values",0.739
same,normalized growth,"S. cerevisiae deletion strains, locus YPL055C, strain LGE1, hits give low values",0.928
same,normalized growth,"S. cerevisiae deletion strains, locus YPL241C, strain CIN2, hits give low values",0.856 (active)
same,normalized growth,"S. cerevisiae deletion strains, locus YPR135W, strain CTF4, hits give low values",0.662
same,normalized growth,"S. cerevisiae strains, strain wild type, hits give low values",0.97
